In the library only some 6.7% were active in any assay of this set; here they are far more common.
T cruzi growth-1 – inhibitors of T. cruzi proliferation | T. cruzi beta-gal in NIH3T3, GalScreen luminescence, 90 h | inhibition, % at 8.34 µM | 77,000 compounds, 5.9% hits | AID 624255;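 active = mean inhibition above about 93%, with at least 55% of replicates each passing it, limit read from the data, passing the limit was not always enough; inconclusive = only one of those two conditions holds; inactive = neither condition holds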
C diff HTS – inhibitors of Clostridium difficile growth | Clostridium difficile clinical isolate growth, OD600, 24 h; active compounds read low | growth activity, negative = inhibition, % at 16 µg/mL (by protocol) | 86,000 compounds, 0.25% hits | AID 1259249;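 active = mean growth activity at or below -80% and every replicate also at or below -80%; inconclusive = mean at or below -80% but some replicate above -80%; inactive = mean growth activity above -80%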;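 note: 0% = DMSO wells and -100% = levofloxacin 16 µg/mL wells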
Pf Dd2 inh – blocks growth of Plasmodium falciparum Dd2 parasites; P. falciparum Dd2 growth, SYBR Green, 72 h; active compounds read low; activity change, % at 10 µM; 94,000 compounds, 2.3% hits; in the data active = activity change below about -80%; inconclusive = no clear call, values can overlap the other calls
T cruzi growth-2 – blocks T. cruzi growth in NIH3T3 host cells | T. cruzi beta-gal in NIH3T3, GalScreen luminescence, 90 h | inhibition, % at 8.35 µM | shares compounds with T cruzi growth-1 | AID 651739 | 5,600 compounds, 72% hits;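 active = mean replicate inhibition above about 95% and at least 55% of replicates individually reaching it, limit read from the data; inconclusive = only one of the two criteria is met; inactive = neither criterion is met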
T cruzi growth-3 – blocks T. cruzi growth in NIH3T3 host cells; AID 651740; shares compounds with T cruzi growth-1; T. cruzi beta-gal in NIH3T3, GalScreen luminescence, 90 h; 5,600 compounds, 21% hits; inhibition, % at 2.09 µM;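 active = mean inhibition above about 95%, with at least 55% of replicates also reaching it, limit read from the data; inconclusive = meets just one of the two conditions; inactive = meets neither condition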;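 note: plate controls were neutral control median for no effect and positive control median for full effect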
3T3 cytotox – NIH/3T3 (mouse) viability loss | shares compounds with T cruzi growth-1 | NIH/3T3 viability, CellTiter-Glo ATP luminescence, 90 h | cytotoxicity (signal decrease), % at 8.35 µM | 5,600 compounds, 14% hits;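 active = mean signal decrease across replicates above about 35% based on untreated-well scatter, with enough replicates individually passing, limit read from the data; inconclusive = no rule stated though some were filed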;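 note: 0% = median of neutral control wells and 100% = median of positive control wells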
NIH3T3 tox 2 – kills mouse NIH/3T3 fibroblasts; inhibition, % at 24.9 µM; 5,600 compounds, 56% hits; NIH/3T3 viability, CellTiter-Glo ATP luminescence, 90 h; shares compounds with T cruzi growth-1; AID 651744;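 active = mean loss of cell viability signal at or above a set limit, and enough replicates individually reaching it; inconclusive = meets only the mean limit or only the replicate share; inactive = meets neither condition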;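 note: 0% = median of neutral control wells and 100% = median of positive control wells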
* hit, by the source's call; ? = inconclusive; nt = no result shown.

SMILES | T cruzi growth-1 | C diff HTS | Pf Dd2 inh | T cruzi growth-2 | T cruzi growth-3 | 3T3 cytotox | NIH3T3 tox 2
C[C@@H]1CCCCO[C@H](CN(C)C(=O)NC2CCCCC2)[C@H](C)CN([C@@H](C)CO)C(=O)c2cc(NC(=O)CCC(F)(F)F)ccc2O1 | 34 | 12 | -45 | nt | nt | nt | nt
COc1ccc(NC(=O)N(C)C[C@H]2OCCCC[C@@H](C)Oc3ccc(NC(=O)Nc4cccc5ccccc45)cc3C(=O)N([C@@H](C)CO)C[C@H]2C)cc1 | 66 | -1 | -76 | nt | nt | nt | nt
Cc1ccc(-c2cnc3c(c2)C(=O)N([C@H](C)CO)C[C@@H](C)[C@H](CN(C)Cc2ccccc2F)O3)cc1 | 86 | -4 | -13 | nt | nt | nt | nt
COc1ccc(S(=O)(=O)N(C)C[C@@H]2Oc3c(NC(=O)Nc4cccc5ccccc45)cccc3C(=O)N([C@H](C)CO)C[C@H]2C)cc1 | 58 | 4 | -31 | nt | nt | nt | nt
C/C=C/c1cnc2c(c1)C(=O)N([C@H](C)CO)C[C@H](C)[C@H](CN(C)C(=O)Nc1c(C)noc1C)O2 | -2 | 1 | 33 | nt | nt | nt | nt
C[C@H](CO)N1C[C@H](C)[C@@H](CN(C)S(=O)(=O)c2ccc(F)cc2)OCCCC[C@H](C)Oc2ccc(NC(=O)Nc3ccc(F)cc3)cc2C1=O | 100* | -3 | -64 | 108* | 73 | 14 | 10
CC(=O)N(C)C[C@@H]1Oc2ncc(C#Cc3ccccc3F)cc2C(=O)N([C@H](C)CO)C[C@@H]1C | -19 | -5 | 5 | nt | nt | nt | nt
CO[C@@H](CN(C)S(=O)(=O)c1cccc(Cl)c1)[C@@H](C)CN([C@@H](C)CO)S(=O)(=O)c1ccc(Cl)cc1 | 104* | nt | -40 | 98* | 59 | ? | 67*
C[C@@H]1CN([C@H](C)CO)C(=O)c2cccc(NC(=O)Nc3ccc(C(F)(F)F)cc3)c2O[C@@H]1CN(C)C(=O)Nc1cccc2ccccc12 | 93 | -8 | -43 | nt | nt | nt | nt
N#Cc1ccc(-c2ccc3c(c2)[C@@H]2[C@@H](CCN2C(=O)c2ccc(F)cc2)[C@@H](CO)N3)cc1 | 24 | 29 | 16 | nt | nt | nt | nt
O=C(Nc1ccccc1)N[C@@H]1CC[C@H](CCn2cc(-c3ccccc3F)nn2)O[C@H]1CO | nt | 2 | -48 | nt | nt | nt | nt
CN1C(=O)c2cc(NS(=O)(=O)c3cccc(F)c3)ccc2OC[C@@H]2O[C@@H](CC(=O)NCCN3CCCCC3)CC[C@@H]21 | 0 | -11 | -2 | nt | nt | nt | nt
C[C@@H]1CN([C@H](C)CO)S(=O)(=O)c2ccc(C3=CCCCC3)cc2O[C@@H]1CN(C)C(=O)Cc1ccncc1 | 94 | -1 | -69 | nt | nt | nt | nt
C[C@H](O)C#Cc1ccc2c(c1)O[C@H](CN(C)Cc1ccc(-c3ccccc3)cc1)[C@H](C)CN([C@@H](C)CO)S2(=O)=O | 109* | 0 | 8 | 99* | 101* | 47* | 104*
C[C@@H]1CN([C@H](C)CO)S(=O)(=O)c2ccc(-c3ccccc3)cc2O[C@@H]1CN(C)Cc1ccccc1 | 94 | -12 | -30 | nt | nt | nt | nt
C[C@H](CO)N1C[C@H](C)[C@H](CN(C)Cc2ccc(C(F)(F)F)cc2)Oc2c(NC(=O)c3nc4ccccc4s3)cccc2C1=O | 97* | nt | -87* | 100* | 98* | 15 | 93*
CN(C)C(=O)[C@@H]1[C@@H](CO)[C@@H]2Cn3c(ccc(C4=CCCC4)c3=O)[C@H]1N2CC1CC1 | 33 | 0 | 12 | nt | nt | nt | nt
O=C(C[C@@H]1C[C@H]2c3cc(NC(=O)NC4CCCC4)ccc3O[C@H]2[C@@H](CO)O1)NCc1ccccn1 | nt | 1 | 37 | nt | nt | nt | nt
O=C(c1cccnc1)N1CC2(C1)[C@@H](c1ccccc1)[C@@H](CO)N2Cc1cccnc1 | nt | 6 | 13 | nt | nt | nt | nt
C[C@@H]1CCCCO[C@@H](CN(C)Cc2ccc(Cl)c(Cl)c2)[C@@H](C)CN([C@@H](C)CO)C(=O)c2cc(NC(=O)Nc3cccc4ccccc34)ccc2O1 | 124* | 8 | -32 | 96* | 103* | -3 | -2
COc1cccc(S(=O)(=O)N2CCCCN3[C@@H](CO)[C@H](c4ccc(-c5cccnc5)cc4)[C@@H]3C2)c1 | 107* | -8 | 4 | 100* | 43 | ? | 38*
Cc1ccc(S(=O)(=O)N(C)C[C@@H]2Oc3ncc(-c4ccncc4)cc3C(=O)N([C@H](C)CO)C[C@@H]2C)cc1 | 76 | 2 | -37 | nt | nt | nt | nt
C[C@@H]1CCCCO[C@@H](CN(C)C(=O)C2CCCCC2)[C@@H](C)CN([C@H](C)CO)C(=O)c2cc(NC(=O)Nc3cccc4ccccc34)ccc2O1 | 71 | 4 | -72 | nt | nt | nt | nt
COc1ccc(NC(=O)N(C)C[C@@H]2OCCCC[C@@H](C)Oc3ccc(NC(=O)Nc4ccc(C(F)(F)F)cc4)cc3C(=O)N([C@@H](C)CO)C[C@@H]2C)cc1 | nt | -8 | -79 | nt | nt | nt | nt
C[C@H]1CN([C@@H](C)CO)C(=O)c2cc(NC(=O)NC3CCCCC3)ccc2O[C@@H]1CN(C)CC1CCCCC1 | nt | 4 | -3 | nt | nt | nt | nt
SMILES | T cruzi growth-1 | C diff HTS | Pf Dd2 inh | T cruzi growth-2 | T cruzi growth-3 | 3T3 cytotox | NIH3T3 tox 2
N#C[C@H]1[C@@H](c2ccc(C#CC3CC3)cc2)[C@H](CO)N1S(=O)(=O)c1ccccc1 | 101* | 4 | -85* | 98* | 113* | ? | 53*
COc1ccc(CN2C[C@@H](O)COC[C@@H]3O[C@H](CC(=O)NCCN4CCCC4)CC[C@H]32)cc1 | -4 | 17 | 30 | nt | nt | nt | nt
C[C@@H]1CN([C@H](C)CO)C(=O)c2cc(-c3ccc(F)cc3)cnc2O[C@@H]1CN(C)C(=O)Nc1ccc(F)cc1 | -111 | 14 | 3 | nt | nt | nt | nt
CCCC#Cc1ccc2c(c1)O[C@@H](CN(C)Cc1ccccn1)[C@H](C)CN([C@H](C)CO)S2(=O)=O | ? | 1 | nt | 97* | 28 | 69* | 105*
C[C@@H]1CN([C@@H](C)CO)S(=O)(=O)c2ccc(C#CC3CCCC3)cc2O[C@@H]1CN(C)C(=O)Cc1ccncc1 | 122* | -1 | -32 | 97* | 79 | 13 | 62*
N#C[C@@H]1[C@H](c2ccc(-c3cccc(F)c3)cc2)[C@@H](CO)N1c1nc(-c2ccccc2)cs1 | nt | -2 | 17 | nt | nt | nt | nt
CC(C)CC#Cc1cnc2c(c1)C(=O)N([C@@H](C)CO)C[C@@H](C)[C@H](CN(C)C(=O)Nc1cc(F)ccc1F)O2 | 115* | -8 | -76 | 101* | 100* | 13 | 74*
CCC(=O)N[C@H]1C=C[C@@H](CC(=O)NCC2CC2)O[C@@H]1CO | nt | -10 | 25 | nt | nt | nt | nt
COc1cccc(S(=O)(=O)N2C[C@@H]3N[C@H](C2)C3c2ccc(-c3ccccc3OC)cc2)c1 (stereo partly drawn) | nt | 11 | -34 | nt | nt | nt | nt
CO[C@@H]1CN(C)C(=O)c2ccc(NS(=O)(=O)c3ccccc3F)cc2OC[C@H](C)NC[C@@H]1C | 57 | nt | 25 | nt | nt | nt | nt
CCCNC(=O)[C@@H]1[C@@H](CO)[C@@H]2Cn3c(ccc(-c4ccccc4F)c3=O)[C@@H]2N1C | nt | -9 | 15 | nt | nt | nt | nt
COc1ccc2c3c(n(C)c2c1)[C@H](CO)N(C(=O)c1ccc(F)cc1)CC31CCN(CC2CC2)CC1 | nt | nt | 14 | nt | nt | nt | nt

Assay outcomes: PubChem BioAssay, Broad Institute
